Screens from PubChem.
BAZ2B block: BAZ2B (human) inhibition; Q9UIF8; AlphaScreen BAZ2B-H3K14Ac peptide displacement; AID 504333; hit rate 4.4% among 360,000; Potency, µM (doses to about 114 µM), actives largely listed as inhibitors; further: nearly all actives have a fitted effect of over 60% in size
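Inhibition is scored as reduced AlphaScreen emission. The BAZ2B/b-H3(5-23)K14Ac complex (50 nM each) in PBS pH 7.4, 0.01% Tween-20 meets compound (up to 110 uM) for 30 min at RT before bead addition.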
PI5P4K alpha inh: blocks human PI5P4K alpha kinase activity. P48426. PI5P4Kalpha enzyme, ADP-Glo luminescence, 60 min; stronger effect = lower value. max response, %. hit rate 1.2% among 330,000. AID 652105; active means max response of -50% or lower; inconclusive means between -30% and -50%; inactive means -30% or higher; further: value at the top dose of about 77 µM
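Enzyme plus substrate dispensed, test compounds pinned in, then ATP (5 microM final) added. After 60 min at RT, ADP-Glo reagent 1 for 45 min and reagent 2 for 30 min preceded luminescence imaging.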
JMJD2A Tudor inh: JMJD2A Tudor domain (human) inhibition | Potency, µM (series often up to 114 µM), usual class: inhibitors | hit rate 4.4% among 390,000 | AlphaScreen JMJD2A-Tudor / H3K4me3 peptide binding | AID 504339; further: nearly all actives have a fitted effect of over 50% in size
GCN5L2 inh: blocks human GCN5L2 histone acetyltransferase; GCN5L2 HAT assay, ThioGlo1 CoA-SH fluorescence; hit rate 0.21% among 390,000; Potency, µM (titrated, usually from 58.9 µM), hits mostly inhibitors; Q92830
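Free CoA generated was detected with ThioGlo1 (50uM) fluorescence at Ex340nm/Em540nm, read immediately and after 20 min at room temperature. Enzyme, 20 nM in HEPES pH 7.5 buffer, saw compounds 15 min before adding 75uM H3(1-25) peptide and 70uM acetyl-CoA.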
PLK1 PBD block: blocks phosphopeptide binding to human PLK1 polo-box domain. P53350. Plk1 PBD binding of FITC phosphopeptide, fluorescence polarization. Potency, µM, actives largely listed as inhibitors. hit rate 2.8% among 360,000; further: series mostly up to about 57 µM; nearly all actives have a fitted effect of over 65% in size
HP1b chromo inh: inhibitors of HP1-beta chromodomain binding to methylated histone tails | Potency, µM (titrated, usually from 114 µM), most hits filed as inhibitors | hit rate 0.56% among 390,000 | AlphaScreen HP1-beta / biotin-H3K9me3 peptide binding | P83916; further: nearly all actives have a fitted effect of over 70% in size
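AlphaScreen: HP1-beta (50 nM) preformed 30 min with biotin-H3(1-18)K9me3 peptide (50 nM) in PBS pH 7.4, 0.01% Tween-20. Compound added for 30 min at RT, then streptavidin donor/nickel chelate acceptor beads (10 ug/mL) for 30 min.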
Large screens that a line does not name were inactive. In the library only some 7% were active in any assay of this set; here they are far more common. Unless noted, the call rests on the fitted dose curve; in most records, active means well fitted curve in the direction sought with a large enough effect; inconclusive means small, poorly fitted or top-dose-only effect, or another doubt; inactive means no such curve, though single readings can be large; an effect the other way counts as inactive or inconclusive.

CC(=O)[C@@H]1[C@@H]2C(=O)N(Cc3ccccc3)C(=O)[C@@H]2C2c3ccccc3C=CN21 (some centres not stated)	JMJD2A Tudor inh inconclusive, PLK1 PBD block 19µM (no result: PI5P4K alpha inh)
Cc1ccc(-c2ccc(/C=N/N=C3/NC(=O)C(CC(=O)O)S3)o2)c([N+](=O)[O-])c1 (configuration not stated)	BAZ2B block inconclusive, PI5P4K alpha inh inconclusive
COCc1cc(C)n(CC(=O)Nc2ccccc2OC)c(=O)c1C#N	JMJD2A Tudor inh inconclusive, PLK1 PBD block 27µM, HP1b chromo inh inconclusive
Oc1ccccc1C(Nc1nccs1)c1ccc2cccnc2c1O (configuration not stated)	BAZ2B block 28.2µM, PI5P4K alpha inh inconclusive, JMJD2A Tudor inh 35.5µM, PLK1 PBD block inconclusive
COCCCNC(=O)C[C@H]1C[C@H](C(=O)N2CCOCC2)[C@@]2(CCC3CCCC3)c3[nH]c4cc(-c5ccco5)ccc4c3CCN2C1=O	JMJD2A Tudor inh 79.4µM, HP1b chromo inh inconclusive (no result: BAZ2B block)
CCN(CC)C(=O)Oc1ccc2c(c1)O/C(=C\c1ccco1)C2=O	BAZ2B block 40µM, JMJD2A Tudor inh inconclusive
O=C(NCCCN1CCN(c2ccccc2F)CC1)C1COc2ccccc2C1 (configuration not stated)	BAZ2B block inconclusive, JMJD2A Tudor inh inconclusive (no result: PI5P4K alpha inh, PLK1 PBD block)
CC(=O)c1ccc2c3c(ccc(O)c13)CC2	BAZ2B block 35.5µM, JMJD2A Tudor inh 44.7µM, HP1b chromo inh inconclusive (no result: PI5P4K alpha inh)
O=C1NN(c2cccc(Br)c2)C(=O)/C1=C/c1cccs1	BAZ2B block inconclusive, JMJD2A Tudor inh inconclusive, PLK1 PBD block 19µM
CC(=O)C(C(C)=O)C(c1ccccc1)c1nc2ccccc2[nH]c1=O (configuration not stated)	none
CCCCNC(=O)C[C@@H]1C[C@@]2(C(=O)OCC)CCCC=C2N(CCC2=CCCCC2)C1=O	none (no result: BAZ2B block, JMJD2A Tudor inh, GCN5L2 inh, HP1b chromo inh)
CCOc1ccc(NCc2nnc(SCc3ccc(Cl)cc3)n2-c2ccccc2)cc1	BAZ2B block 14.1µM, JMJD2A Tudor inh 22.4µM, HP1b chromo inh inconclusive
O=C1CCCC(=O)N1c1ccc(F)cc1	none
O=C(O)c1ccccc1NC(c1ccccc1)c1ccc2cccnc2c1O (configuration not stated)	PI5P4K alpha inh -57.0, JMJD2A Tudor inh 28.2µM, PLK1 PBD block 0.597µM, HP1b chromo inh 25.1µM (no result: BAZ2B block, GCN5L2 inh)
O=C(CSc1ccc(Cl)cc1)NNC(=O)c1cccnc1	none
Cc1ccc(S(=O)(=O)NC2CC(C)(C)NC(C)(C)C2)cc1C	none
N#C/C(=C\c1coc2ccc(O)cc2c1=O)C(=O)Nc1nc2ccccc2s1	BAZ2B block inconclusive, PI5P4K alpha inh -100.8, JMJD2A Tudor inh 63.1µM, GCN5L2 inh inconclusive, PLK1 PBD block inconclusive, HP1b chromo inh inconclusive
Nc1nc(=S)ss1	PLK1 PBD block 24µM, HP1b chromo inh inconclusive (no result: BAZ2B block, GCN5L2 inh)
O=C(O)c1cccc(-c2nnn(Cc3ccccc3Cl)n2)c1	PI5P4K alpha inh inconclusive, JMJD2A Tudor inh inconclusive, PLK1 PBD block 21.2µM
COc1ccc(/C(O)=C/C(=O)C(=O)NNC(=O)c2ccccc2)cc1	BAZ2B block inconclusive
CC(=O)Nc1ccc(-c2ccnc3c2CC(C)(C(=O)Nc2ccc(F)c(Cl)c2)O3)cc1 (configuration not stated)	none (no result: BAZ2B block, JMJD2A Tudor inh, GCN5L2 inh, HP1b chromo inh)
COc1cc(OC)c(NC(=O)c2cncn2-c2ccc(F)cc2)cc1Cl	none
O=C(C1CC(=O)N(c2ccccc2F)C1)N1CCOCC1 (configuration not stated)	none (no result: BAZ2B block)
Cc1cc(NC(=O)Cc2cccs2)no1	BAZ2B block 45µM, JMJD2A Tudor inh 18µM, PLK1 PBD block inconclusive, HP1b chromo inh inconclusive (no result: PI5P4K alpha inh)
O=C(CNCC1CCCO1)N1CCCc2ccccc21 (configuration not stated)	BAZ2B block 56.2µM, JMJD2A Tudor inh 3.98µM, HP1b chromo inh inconclusive (no result: PI5P4K alpha inh)
Cc1ccc(OC(C)C(=O)N2CCN(c3ccccn3)CC2)cc1 (configuration not stated)	PI5P4K alpha inh inconclusive, PLK1 PBD block 27µM (no result: BAZ2B block, GCN5L2 inh)
Clc1cccc(C2Nc3cccc4cccc(c34)N2)c1	BAZ2B block inconclusive, JMJD2A Tudor inh inconclusive, PLK1 PBD block inconclusive, HP1b chromo inh inconclusive
COC(=O)Cc1csc(NC(=O)CSc2nnc3ccccn23)n1	JMJD2A Tudor inh inconclusive, PLK1 PBD block 16.8µM, HP1b chromo inh inconclusive
Cc1cc(OCC(O)CN2CCc3ccccc3C2)ccc1Cl (configuration not stated)	none
Cc1csc(=Nc2ccccc2)n1Cc1ccco1	BAZ2B block 63µM, JMJD2A Tudor inh 45µM, PLK1 PBD block inconclusive, HP1b chromo inh inconclusive
COC(=O)c1cc(NC(=O)CN2C(=O)C(=O)N(C3CCCC3)C2=O)cc(C(=O)OC)c1	none
Cc1ccccc1/C=N/N1C(=O)CSC1=S	JMJD2A Tudor inh inconclusive, PLK1 PBD block inconclusive
Cc1ccccc1NS(=O)(=O)c1cc(C(=O)NCc2ccco2)ccc1C	none (no result: PI5P4K alpha inh)
Cc1ccc(S(=O)(=O)N=Nc2c(O)[nH]c3ccccc23)cc1C	JMJD2A Tudor inh 35.5µM
CCOC(=O)C1CCN(C(=O)c2ccccc2NC(=O)c2ccc(Cl)cc2)CC1	JMJD2A Tudor inh inconclusive, PLK1 PBD block 15µM, HP1b chromo inh inconclusive
CCCSCCCNC(=O)CN1C(=O)COc2ccc(S(=O)(=O)N3CCC(C)CC3)cc21	none (no result: PI5P4K alpha inh, PLK1 PBD block)
Cc1ccc(C(=O)Nn2cnnc2)cc1S(=O)(=O)N1CCOCC1	none
CCOC(=O)C1(C)/C(=N/Nc2ccccc2Cl)C(=O)C(=O)N1c1ccccc1 (configuration not stated)	BAZ2B block 50.1µM, JMJD2A Tudor inh 39.8µM, PLK1 PBD block inconclusive, HP1b chromo inh inconclusive (no result: PI5P4K alpha inh)
Cc1ccc(F)c(C(=O)N2CCCC(C)(C(=O)NS(=O)(=O)C3CC3)C2)c1F (configuration not stated)	none (no result: BAZ2B block, JMJD2A Tudor inh, GCN5L2 inh, HP1b chromo inh)
O=C(Cn1cc(S(=O)(=O)c2ccc(Cl)cc2)c(=O)c2ccccc21)Nc1ccc2c(c1)OCO2	BAZ2B block inconclusive (no result: PI5P4K alpha inh, PLK1 PBD block)
CCN(CC)S(=O)(=O)c1ccc(NC(=O)CNC2CCCCC2)cc1	BAZ2B block 79.4µM, JMJD2A Tudor inh 5.62µM, HP1b chromo inh inconclusive
NS(=O)(=O)c1ccc(NC(=O)CN2CCc3ccccc3C2)cc1	none
CCc1ccccc1NC(=O)Cn1c(=O)n(CCc2ccccc2)c(=O)c2sc3ccccc3c21	none (no result: PI5P4K alpha inh, PLK1 PBD block)
CC(=O)Nc1nonc1-c1nnc(SCC(=O)Nc2ccc(F)cc2F)n1-c1ccccc1	none (no result: PI5P4K alpha inh, PLK1 PBD block)
CN(C)c1ccc(C2Nc3cccc4cccc(c34)N2)cc1	BAZ2B block inconclusive, JMJD2A Tudor inh inconclusive, HP1b chromo inh inconclusive
Cc1ccc(-n2cccc2C(=S)N=P(N(C)C)(N(C)C)N(C)C)cc1	BAZ2B block inconclusive, JMJD2A Tudor inh 35µM, PLK1 PBD block inconclusive
O=C(COC(=O)/C=C/c1ccc(F)cc1)NC(=O)NCc1ccccc1	none (no result: BAZ2B block, JMJD2A Tudor inh, GCN5L2 inh, HP1b chromo inh)
COC(=O)CCc1sc(Nc2ccc(OC)cc2)nc1-c1ccc(OC)cc1	JMJD2A Tudor inh inconclusive (no result: PI5P4K alpha inh, PLK1 PBD block)
COc1cc(CNC2CCCc3ccccc32)cc(OC)c1OC (configuration not stated)	BAZ2B block 71µM, JMJD2A Tudor inh 10µM, HP1b chromo inh inconclusive
COc1ccc(/C=N/NC(=O)c2ccccc2O)cc1Cn1nnc2ccccc21	none
Cn1nnnc1SCCNCc1ccc(OCc2ccccc2Cl)cc1	none (no result: PI5P4K alpha inh, PLK1 PBD block)
CC1N(C)c2cc(NC(=O)c3ccco3)ccc2C1(C)C (configuration not stated)	BAZ2B block 50µM, JMJD2A Tudor inh inconclusive (no result: PI5P4K alpha inh)
S=c1[nH]nc(Nc2cccc(Cl)c2)s1	PI5P4K alpha inh -55, GCN5L2 inh 22µM
CCOCCc1nn2c(=O)cc(COC(=O)COc3ccccc3Cl)nc2s1	none (no result: PI5P4K alpha inh, PLK1 PBD block)
